These results are taken from PubChem BioAssay (EPA / NIEHS).

A short description of assay [1]: CCTE_Mundy_HCI_Cortical_Synap_Neur_Matur_NeuriteSpotCountPerNeuriteLength: CCTE's Synaptogenesis and Neurite Maturation Assay in rat cortical cells for Neurite Spot Count per Neurite Length, Mundy Lab (AID 2284210). Put shortly:
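Neurite-associated synapse density (synaptophysin puncta per unit neurite length) is measured by fluorescence high-content imaging in rat cortical cultures treated from DIV 7 and fixed at DIV 12, with DMSO as negative control.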

Assay [2] can be described thus: CCTE_Mundy_HCI_Cortical_NOG_NeuriteLength: CCTE's Neurite Outgrowth Assay in rat cortical cells for Neurite Length, Mundy Lab (AID 2284213). The method in brief: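 First, rat primary cortical cells were plated and, 2 h later, given test chemical as a 1/10 dilution. Finally, βIII-tubulin immunostaining enabled automated imaging of neurite length.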
The nature of assay [3]: CCTE_Mundy_HCI_Cortical_Synap_Neur_Matur_NeuriteLength: CCTE's Synaptogenesis and Neurite Maturation Assay in rat cortical cells for Neurite Length, Mundy Lab (AID 2284214). The method in brief: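 Cultures of rat primary cortical cells received chemical at DIV 7 and were fixed at DIV 12, after glial arrest with AraC at DIV 5. Neurite length was measured by automated imaging of MAP2 immunofluorescence.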

Assay [4] in a line: CCTE_Mundy_HCI_Cortical_Synap_Neur_Matur_SynapseCount: CCTE's Synaptogenesis and Neurite Maturation Assay in rat cortical cells for Synapse Count, Mundy Lab (AID 2284218). Put shortly: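 Cells were plated, allowed 2 hr to attach, treated with AraC at DIV 5, then exposed to chemicals from DIV 7 until DIV 12. After fixation and MAP2/synaptophysin immunolabelling, synapses per neuron were quantified by automated imaging against DMSO.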

Assay [5] is described as follows: CCTE_Mundy_HCI_Cortical_Synap_Neur_Matur_CellBodySpotCount: CCTE's Synaptogenesis and Neurite Maturation Assay in rat cortical cells for Cell Body Spot Count, Mundy Lab (AID 2284223). Put shortly: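 Read-out: cell body-associated synaptophysin puncta per neuron, imaged after MAP2, synaptophysin and Hoechst staining. Rat cortical cells, AraC DIV 5, chemical dosing DIV 7, fixation DIV 12. Activity fitted in positive direction relative to DMSO baseline.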

A short description of assay [6]: CCTE_Mundy_HCI_Cortical_NOG_NeuronCount: CCTE's Neurite Outgrowth Assay in rat cortical cells for Neuron Count, Mundy Lab (AID 2284236; active means hit-call score of the fitted dose curve at least 0.9, where 1 is the maximum;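 further: neurons counted by imaging betaIII-tubulin and Hoechst stained cortical cells; cells exposed to compound for about 48 hours before fixation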). The method in brief:
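Read-out: neuron number by high-content imaging of betaIII-tubulin (Alexa Fluor-488) and Hoechst-labelled rat primary cortical cells.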

The nature of assay [7]: CCTE_Mundy_HCI_Cortical_Synap_Neur_Matur_NeuronCount: CCTE's Synaptogenesis and Neurite Maturation Assay in rat cortical cells for Neuron Count, Mundy Lab (AID 2284242; active means hit-call score of the fitted dose curve at least 0.9, where 1 is the maximum). The method in brief:
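Cortical cells from rat are plated, treated with AraC at DIV 5, and exposed to test chemicals with a media change at DIV 7. At DIV 12 they are fixed and immunostained (MAP2, synaptophysin), and imaged neuron counts are compared against DMSO controls.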

A short description of assay [8]: IUF_NPC2a_radial_glia_migration_120hr: Leibniz Research Institute for Environmental Medicine (IUF) 120-hour Neural Progenitor Cell Migration Assay for Radial Glia Migration (NPC2a) (AID 2284298). Put shortly: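 Hoechst-stained nuclei imaged at 120 h; algorithm maps sphere core by densest nuclei, sets migration edge at density threshold, gives radial glia migration distance (um) per well vs DMSO. hNPC spheres (0.3 mm), PDL/laminin, DMEM/F12 3:1 + 1% N2.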

Assay [9] can be described thus: IUF_NPC2a_radial_glia_migration_72hr: Leibniz Research Institute for Environmental Medicine (IUF) 72-hour Neural Progenitor Cell Migration Assay for Radial Glia Migration (NPC2a) (AID 2284299). The method in brief: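 Single 0.3 mm neurospheres were plated per well in N2 differentiation medium and exposed from the start of differentiation. After 72 hours, brightfield images were taken and radial glia migration from the sphere core edge was measured manually in four directions, averaged per well.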

Assay [10] is described as follows: IUF_NPC2b_neuronal_migration_120hr: Leibniz Research Institute for Environmental Medicine (IUF) 120-hour Neural Progenitor Cell Migration Assay for Neuron Migration (NPC2b) (AID 2284300). The method in brief: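 hNPC spheres, PDL/laminin, DMEM:F12 3:1 + 1% N2, 37C/5% CO2; 7 concentrations + solvent control (DMSO ≤0.1%), 5 d exposure, half-feed day 3. Fix 120 h, TUBB3 ICC, HCI: mean neuron migration distance ÷ glia distance.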

Assay [11] in a line: IUF_NPC3_neuronal_differentiation_120hr: Leibniz Research Institute for Environmental Medicine (IUF) 120-hour Neuronal Differentiation Assay (NPC3) (AID 2284301). Put shortly:
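Neuronal differentiation of primary human neural progenitors measured by high-content imaging: percent TUBB3+ of Hoechst+ nuclei within migrated area at 120 h, seven-point serial dilution plus solvent control, gain or loss relative to DMSO.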

The nature of assay [12]: IUF_NPC4_neurite_length_120hr: Leibniz Research Institute for Environmental Medicine (IUF) 120-hour Neuronal Morphology Assay for Neurite Length (NPC4) (AID 2284302). Put shortly: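 Neurons from differentiating human fetal neural progenitor spheres are scored for average neurite length after five days of compound exposure. Fitting uses DMSO as negative control.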
Assay [13] can be described thus: IUF_NPC5_oligodendrocyte_differentiation_120hr: Leibniz Research Institute for Environmental Medicine (IUF) 120-hour Oligodendrocyte Differentiation Assay (NPC5) (AID 2284304; active means hit-call score of the fitted dose curve at least 0.9, where 1 is the maximum;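 further: primary human fetal neural progenitor spheres plated to migrate and differentiate; share of O4-positive cells among Hoechst nuclei found by CNN image analysis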). The method in brief:
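hNPC spheres, fetal cortex GW 16-19; PDL/laminin, DMEM:F12 3:1 + 1% N2, 37C/5% CO2; 7 concentrations + solvent control, 5 d exposure, half-change day 3. Readout: %O4+ of Hoechst+ nuclei in migration area, CNN classification; DMSO baseline.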

Assay [14] is described as follows: IUF_NPC4_neurite_area_120hr: Leibniz Research Institute for Environmental Medicine (IUF) 120-hour Neuronal Morphology Assay for Neurite Area (NPC4) (AID 2284305; active means hit-call score of the fitted dose curve at least 0.9, where 1 is the maximum). The method in brief: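 Endpoint at 120 h: automated imaging of TUBB3/Hoechst-stained differentiating human neural progenitor spheres, neurite area per neuron from skeletonization. DMSO solvent control, not above 0.1%, set the baseline; medium was half-replaced on day 3.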

Assay [15] is described as follows: IUF_NPC2-5_cytotoxicity_72hr: Cytotoxicity Assessment at 72 hours in the Leibniz Research Institute for Environmental Medicine (IUF) Neural Progenitor Cell Migration and Differentiation Assay for Cytotoxicity (NPC2-5) (AID 2284306; active means hit-call score of the fitted dose curve at least 0.9, where 1 is the maximum;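 further: LDH release into supernatant measured by resorufin fluorescence marking membrane damage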). Put shortly:
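Primary human neural progenitor spheres migrate and differentiate on laminin. Compound is present from the start of differentiation, with DMSO kept at or below 0.1%. At 72 h, supernatant LDH is quantified fluorometrically, with values fitted in the positive direction.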

A short description of assay [16]: IUF_NPC2-5_cytotoxicity_120hr: Cytotoxicity Assessment at 120 hours in the Leibniz Research Institute for Environmental Medicine (IUF) Neural Progenitor Cell Migration and Differentiation Assay (NPC2-5) (AID 2284307; active means hit-call score of the fitted dose curve at least 0.9, where 1 is the maximum;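 further: LDH released into supernatant as membrane damage marker via resorufin fluorescence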). Put shortly:
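hNPC spheres on PDL/laminin, N2 medium, 37C; 7 concs + solvent control, DMSO ≤0.1%; 5-day exposure, half medium changed day 3. LDH in supernatant at 120 h, resazurin→resorufin fluorescence, gain-of-signal.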

A short description of assay [17]: IUF_NPC2-5_cell_number_120hr: Cell Number Assessment at 120 hours in the Leibniz Research Institute for Environmental Medicine (IUF) Neural Progenitor Cell Migration and Differentiation Assay (NPC2-5) (AID 2284308).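 Further: count of Hoechst-stained nuclei in migration zone around plated human neural progenitor spheres.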 Put shortly: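 Hoechst-stained nuclei within the migration area were counted by automated high content imaging after 120 h. Single hNPC spheres differentiated on poly-D-lysine/laminin in DMEM/F12 (3:1) with 1% N2, compound present throughout, DMSO ≤0.1%.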

The nature of assay [18]: IUF_NPC2-5_viability_120hr: Viability Assessment at 120 hours in the Leibniz Research Institute for Environmental Medicine (IUF) Neural Progenitor Cell Migration and Differentiation Assay (NPC2-5) (AID 2284312). The method in brief:
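Human fetal (GW 16-19) neural progenitor spheres of 0.3 mm were plated on poly-D-lysine/laminin in N2 differentiation medium and exposed from day 0 for 120 h, with half-medium refresh at day 3. Viability was read as alamar blue resazurin-to-resorufin fluorescence against DMSO.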

Assay [19] in a line: IUF_NPC1_cytotoxicity_72hr: Cytotoxicity Assessment at 72 hours in the Leibniz Research Institute for Environmental Medicine (IUF) Neural Progenitor Cell Proliferation Assay (NPC1) (AID 2284332; active means hit-call score of the fitted dose curve at least 0.9, where 1 is the maximum;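 further: rising LDH signal means more cytotoxicity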). Put shortly: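 Membrane-integrity loss is scored from LDH released into the medium, detected as resorufin fluorescence, with activity fitted upward relative to baseline. Test material stays on human fetal-derived progenitor spheres for 72 h.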

The structures appear in SMILES notation. Records with an inconclusive call do not appear. Active and inactive are the calls of the source. How the source made its calls, unless noted: active means hit-call score of the fitted dose curve at least 0.9, where 1 is the maximum; inactive means score below 0.9.

As a reminder, the AC50 is the concentration at which the activity in the assay is half-maximal.

Consider `CN(C)CCCn1cc(C2=C(c3c[nH]c4ccccc34)C(=O)NC2=O)c2ccccc21`, for which the outcome in assay [1], in [2], in assay [3], in assay [4], in assay [5] and in [6] was inactive. Besides, the outcome in [7] and in assay [19] was inactive. The AC50 was 5.37 µM (active) in assay [8]; 11.3 µM (active) in [9]; 16.3 µM (active) in assay [10]; 16.2 µM (active) in assay [11]; 4.06 µM (active) in assay [12]; 746 nM (active) in assay [13]. Also, the AC50 is 7.2 µM (active) in assay [14]; 13.9 µM (active) in assay [15]; 8.39 µM (active) in assay [16]; 2.31 µM (active) in [17]; 6.01 µM (active) in [18].
